Source: PubChem BioAssay
D2 ag-1: human D2 receptor agonism in beta-arrestin assay | P14416 | DiscoveRx PathHunter D2 beta-arrestin, luminescence, 90 min; 100% = 57 uM dopamine signal | activation, % (test concentration not listed) | 360,000 compounds, 0.084% hits; in the data active means activation above about 40%; inconclusive means between about 15% and that limit
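Agonist mode: compounds alone added to overnight-plated D2 PathHunter cells for 90 min at 37 C, with 57 uM final dopamine (EC100) defining full response. Beta-arrestin recruitment detected by chemiluminescent reagent, read after 1 h at ambient temperature.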
D2 antag: antagonizes the human D2 dopamine receptor; 340,000 compounds, 2% hits; inhibition, % at 10 µM; P14416; HEK293 TREx D2 cells, calcium flux, dopamine EC80; in the data active means inhibition above about 30%; inactive means below that, where a call was filed; further: 0% is about no effect
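Tetracycline-induced HEK293 T-REx cells expressing D2 force-coupled to calcium signalling were dye-loaded, exposed to compound for 180 s, then challenged with an EC80 of dopamine; calcium flux was followed kinetically for a further 180 s.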
D2 ag-2: activates the human D2 dopamine receptor | HEK293 T-REx D2 cells, calcium flux agonist mode | P14416 | activation, % at 2 µM | 340,000 compounds, 0.53% hits;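 active means activation over 3 SD above normal in the single-dose calcium agonist read, cut at about 30% in these data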; further: 0% is about no effect
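Tetracycline-induced HEK293 Trex cells with D2 receptor force-coupled to calcium signaling, plated overnight at 30 C and loaded with no-wash calcium dye. Calcium flux read kinetically for 180 s after compound addition; responses flag agonists.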
D2 PAM-1: positive allosteric modulators of human D2 dopamine receptor; P14416; DiscoveRx D2 beta-arrestin cells, luminescence, 90 min; 100% = 57 uM dopamine signal; potentiation, % (no concentration beside the values); 360,000 compounds, 0.23% hits; in the data active means potentiation above about 50%; inconclusive means mostly about 30% to 49%
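PathHunter D2 cells, attached overnight at 37 deg C, received compound in DMSO plus dopamine at EC20 (50 nM final) for 90 min at 37 deg C. Beta-arrestin recruitment was read as luminescence after 1 h with detection reagent at ambient temperature.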
D2 PAM-2: D2 dopamine receptor (human) potentiation | HEK293 T-REx D2, calcium flux, EC20 dopamine potentiation | potentiation, % at 10 µM | 340,000 compounds, 0.34% hits | AID 485347;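 active means potentiation over 3 SD above the plate norm, cut at about 30% in these data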; further: 0% is about no effect
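Tetracycline-induced Hek293 Trex D2 cells, force-coupled to calcium, loaded with no-wash calcium dye. Compound added with 180 s kinetic read for agonism, then EC20 dopamine and a further 180 s read for potentiation.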
Starred values were filed as active, the others as inactive; ? = inconclusive; . = no result given. An excerpt weighted towards active compounds, which were near 2.4% of everything screened.

SMILES | D2 ag-1 | D2 antag | D2 ag-2 | D2 PAM-1 | D2 PAM-2
CCOC(=O)N1CCN(C(=O)Nc2ccc3oc(C)nc3c2)CC1 | 7.5 | 44.4* | 1.1 | ? | .
CCCCNc1ccc(C(CC(N)=O)NC(=O)Cc2cccc3ccccc23)cc1[N+](=O)[O-] (stereo not given) | -1.2 | -0.8 | 0.7 | -0.6 | -4.6
CCN1CCCC(NC(=O)c2cc([N+](=O)[O-])ccc2OC)C1 (stereo not given) | -2.5 | 38.5* | -0.1 | -36.7 | -13.8
CC(C)COc1ccc(-c2nnc(-c3ccco3)o2)cc1 | -0.8 | 27.7 | -0.7 | -10.6 | 30.0*
O=C(N1CCCCCC1)N1CCN(S(=O)(=O)c2ccccc2)CC1 | 0.6 | 15.3 | 0.9 | -1.6 | 2.9
Cc1ccc(CN2CCN(CCC(C)C)C(CCO)C2)s1 (stereo not given) | -2.6 | 56.8* | 0.5 | -17.9 | -25.3
O=C(CCCN1CCOCC1)c1ccc2c(c1)OCCO2 | 1.2 | -6.9 | 0.2 | -21.9 | 1.7
N/C(Cc1ccc([N+](=O)[O-])cc1)=N\OC(=O)c1ccc(Br)cc1 | ? | 11.9 | -1.5 | 170.8* | -10.0
Cc1nc2c(-c3ccccc3)c(C)nn2c(C)c1CCC(=O)N1CCOCC1 | -0.4 | -0.5 | 0.5 | -4.4 | 31.8*
